Reference: PubChem BioAssay
Activity calls are given as the source filed them.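 Rule for the calls, unless noted: active = compound raises GLP1 secretion from the human gut endocrine cells, with no numeric limit stated; inactive = the rest.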

Experiments:
[1] = stimulators of nuclear beta-catenin in C2C12, primary screen, imaging, WNT3A-conditioned medium, mouse C2C12, NPC library (AID 1117326; in the data active = nuclear beta-catenin stimulation mostly above about 4.2%, no sharp cut-off; inactive = mostly below about 10%; note: reference of the scale not given here); conditions: stronger effect = higher value
[2] = stimulators of insulin release from INS-1E, primary screen, cell-based, 5 mM glucose, NPC library (AID 1117329;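 active = compound raises insulin release from rat beta cells at 5 mM glucose, no numeric limit stated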; note: reference of the scale not given here); conditions: rat INS-1E insulin secretion, at 10 µM, stronger effect = higher value
[3] = growth inhibition of GSK3B-pretreated HCT116 cells – cell-based, CellTiter-Glo, 0.2 to 20 µM (AID 1117336;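 active = compounds lowering colon cancer cell viability after pretreatment blocking the GSK3B kinase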); conditions: HCT116 viability after GSK3B inhibitor, at 20 µM, stronger effect = higher value
[4] = inhibition of endothelial tube formation, primary screen, imaging, VEGF stimulated, CD31 staining, tube area, NPC library (AID 1117340;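 active = compound that reduces growth-factor-driven endothelial tube area in a mixed cell culture, no cutoff stated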); conditions: VEGF-stimulated ADSC/ECFC co-culture, at 10 µM, stronger effect = higher value
[5] = glucagon-like peptide 1 release enhancers, primary assay, NCI-H716 cell line, NPC library (AID 1117341); conditions: NCI-H716 cells, at 10 µM, stronger effect = higher value; note: reference of the scale not given here
[6] = HCT116 colon cancer cell growth inhibition, primary screen, CellTiter-Glo luminescence, NPC library (AID 1117342;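 active = compounds that lower survival of HCT116 colon cancer cells in the luminescence readout, no numeric limit stated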); conditions: at 20 µM (top of the series)
[7] = CellTiter-Glo luminescent readout of SW480 viability loss, NPC library primary (AID 1117343;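 active = compounds that lower viability of the colon cancer cells in the luminescence readout, with no numeric limit stated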); conditions: CellTiter-Glo luminescence; at 20 µM (top of the series)
[8] = decreased DLD-1 cellular survival, CellTiter-Glo luminescent readout, NPC compound collection, primary HTS (AID 1117346;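 active = compounds that lower survival of DLD-1 colon cancer cells in the luminescence readout, no cutoff given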); conditions: DLD-1 viability, CellTiter-Glo luminescence; at 20 µM (top of the series)
[9] = biological target: NAD(+) hydrolase SARM1 (Homo sapiens) (UniProt Q6SZW1); test: SARM1 TIR NADase inhibitors, cell lysate, NAD-Glo luminescence (AID 1508614;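 active = compound whose remaining NAD level is above about 45 nM, limit read from the data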;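 note: higher remaining NAD means stronger inhibition of SARM1 NADase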); conditions: SAM-TIR HEK293T lysate NADase, at 1 µM, stronger effect = higher value
NAD(+) hydrolase SARM1 (Homo sapiens), sequence (Q6SZW1 whole entry, looked up): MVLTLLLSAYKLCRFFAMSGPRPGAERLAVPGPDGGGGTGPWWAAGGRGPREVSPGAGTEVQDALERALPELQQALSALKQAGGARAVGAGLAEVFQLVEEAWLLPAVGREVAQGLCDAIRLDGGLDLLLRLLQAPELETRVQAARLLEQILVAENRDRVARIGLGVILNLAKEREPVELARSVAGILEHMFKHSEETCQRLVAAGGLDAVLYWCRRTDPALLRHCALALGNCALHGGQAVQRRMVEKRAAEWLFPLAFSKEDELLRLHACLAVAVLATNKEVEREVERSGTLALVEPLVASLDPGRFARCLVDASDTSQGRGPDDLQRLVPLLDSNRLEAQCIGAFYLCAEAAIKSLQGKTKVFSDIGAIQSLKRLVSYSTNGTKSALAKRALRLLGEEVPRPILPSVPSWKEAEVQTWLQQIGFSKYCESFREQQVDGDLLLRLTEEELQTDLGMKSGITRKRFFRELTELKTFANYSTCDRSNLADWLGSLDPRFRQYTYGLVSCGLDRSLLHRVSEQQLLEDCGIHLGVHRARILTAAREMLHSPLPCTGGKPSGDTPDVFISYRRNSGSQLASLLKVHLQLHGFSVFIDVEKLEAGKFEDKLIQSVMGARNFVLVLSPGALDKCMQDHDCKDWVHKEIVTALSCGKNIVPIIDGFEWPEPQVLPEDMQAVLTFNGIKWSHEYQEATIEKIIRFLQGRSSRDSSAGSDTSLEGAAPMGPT

[10] = sensitizers of A549 cells to miR-34 induction, primary screen, imaging, A549 dox-inducible miR-34, nuclei and caspase counts (AID 1347080;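 active = compounds whose cell count with miR-34 switched on is under 0.7 times the count with it off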); conditions: A549 miR-34 inducible, Hoechst nuclei count, 48 h
[11] = hESC survival regulators, cell-based (AID 493140; call rule not given here;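 note: cells exposed to compounds for four days before counting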); conditions: human embryonic stem cell survival screen; stronger effect = higher value
[12] = liver-stage malaria parasite growth inhibition, primary screen, cell-based, HepG2, luciferase luminescence, HepG2 viability (AID 624349; in the data active = parasite load remaining mostly below about 12%, no sharp cut-off; inactive = mostly above about 10%;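 note: 100% = mean of DMSO negative control wells on the same plate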); conditions: P. berghei liver stage in HepG2, luciferase luminescence, concentration not given here; parasite load remaining: stronger effect = lower value; viability: measured here: HepG2 viability without parasites
[13] = survival rescue of mitochondrial mutant cells in low glucose, primary screen, MELAS cybrids, Rieske KO mouse fibroblasts, CellTiter-Glo (AID 1508586;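 active = mean z-score across replicates of 1.96 or higher in either the MELAS or the Rieske mutant cell line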;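 note: z relative to plate mean and SD of compound and empty wells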)
[14] = viability rescue of complex I mutant cybrids, primary screen, cell-based, galactose medium, ATP luminescence (AID 1645843;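 active = z-score of at least 1.8 in each of two replicates, scored against plate mean and spread of sample wells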;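 note: positive z means more ATP and so rescue of galactose-driven cybrid death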); conditions: complex I mutant cybrid cells, 72 h, stronger effect = higher value
[15] = biological target: 6-phosphogluconate dehydrogenase, decarboxylating (Homo sapiens) (UniProt P52209); test: 6PGD enzyme inhibitors, primary screen, biochemical, human, recombinant enzyme, NADPH absorbance (AID 1159550;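 active = at least 20% inhibition of 6-phosphogluconate dehydrogenase activity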); conditions: recombinant 6PGD, NADPH absorbance 341 nm; at 10 µM; stronger effect = higher value
6-phosphogluconate dehydrogenase, decarboxylating (Homo sapiens), sequence (P52209 whole entry, looked up): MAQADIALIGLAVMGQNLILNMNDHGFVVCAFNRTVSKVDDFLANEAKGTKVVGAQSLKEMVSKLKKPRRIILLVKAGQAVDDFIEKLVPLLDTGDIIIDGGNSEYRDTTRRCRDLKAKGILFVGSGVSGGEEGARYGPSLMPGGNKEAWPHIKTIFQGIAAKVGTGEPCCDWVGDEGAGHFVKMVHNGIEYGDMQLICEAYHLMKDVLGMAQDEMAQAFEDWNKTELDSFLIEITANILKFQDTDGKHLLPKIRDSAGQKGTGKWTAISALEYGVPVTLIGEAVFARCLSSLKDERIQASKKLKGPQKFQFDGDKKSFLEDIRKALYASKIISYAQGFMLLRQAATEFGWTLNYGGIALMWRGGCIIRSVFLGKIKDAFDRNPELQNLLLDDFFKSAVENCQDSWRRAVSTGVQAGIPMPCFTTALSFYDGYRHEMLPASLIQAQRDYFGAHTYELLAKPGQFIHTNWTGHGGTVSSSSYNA

[16] = stronger effect = lower value, cell number ratio, induced over uninduced
[17] = measured here: relative caspase fold change +Dox/-Dox
[18] = measured here: total cells with miR-34 induction, stronger effect = lower value
[19] = measured here: total cells without miR-34 induction
[20] = MELAS cybrid survival, CellTiter-Glo 48 h, stronger effect = higher value
[21] = Rieske KO mouse fibroblast survival, CellTiter-Glo 72 h

O=[N+]([O-])C(Br)(CO)CO
nuclear beta-catenin stimulation ([1]; at 10 µM): 44.8% (active)
nuclear beta-catenin stimulation ([1]; stimulation, at 2 µM): 0%
insulin secretion stimulation [2]: 20.2% (active)
viability decrease [3]: -19.2% (inactive)
tube area decrease [4]: 106% (active)
GLP1 secretion stimulation [5]: -0.1% (inactive)
inhibition of viability [6]: 2.9% (inactive)
viability decrease (inhibition) [7]: 88.9% (active)
viability decrease (inhibition) [8]: 52.2% (active)
remaining NAD [9]: 51 nM (active)

COC(=O)[C@@H](N)CCCN/C(N)=N/[N+](=O)[O-]
nuclear beta-catenin stimulation ([1]; at 10 µM): -0.9% (inactive)
nuclear beta-catenin stimulation ([1]; stimulation, at 2 µM): -2.6%
insulin secretion stimulation [2]: 0.95% (inactive)
viability decrease [3]: 23.3% (inactive)
tube area decrease [4]: -8.8% (inactive)
GLP1 secretion stimulation [5]: 0.9% (inactive)
inhibition of viability [6]: 1.7% (inactive)
viability decrease (inhibition) [7]: -10.3% (inactive)
viability decrease (inhibition) [8]: -0.3% (inactive)
fold change [10, 16]: 0.947 (inactive)
fold change [10, 17]: 0.639
cell count [10, 18]: 5570
cell count [10, 19]: 5890

CC(C)(C)CC(C)(C)c1ccc(O)cc1
nuclear beta-catenin stimulation ([1]; at 10 µM): -1.8% (inactive)
nuclear beta-catenin stimulation ([1]; stimulation, at 2 µM): -0.9%
insulin secretion stimulation [2]: 4% (inactive)
viability decrease [3]: 84.6% (active)
tube area decrease [4]: 66.9% (active)
GLP1 secretion stimulation [5]: 28.5% (active)
inhibition of viability [6]: 74.8% (active)
viability decrease (inhibition) [7]: 142% (active)
viability decrease (inhibition) [8]: 104% (active)
remaining NAD [9]: 10 nM (inactive)

CCNCC(O)c1cccc(O)c1 (stereo not given)
survival [11]: 9.33 (inactive)
parasite load remaining [12]: 95% (inactive)
viability [12]: 69.4%
nuclear beta-catenin stimulation ([1]; at 10 µM): -1.1% (inactive)
nuclear beta-catenin stimulation ([1]; stimulation, at 2 µM): 2.2%
insulin secretion stimulation [2]: 0.6% (inactive)
viability decrease [3]: -11.3% (inactive)
tube area decrease [4]: 0.2% (inactive)
GLP1 secretion stimulation [5]: -2.7% (inactive)
inhibition of viability [6]: 1.7% (inactive)
viability decrease (inhibition) [7]: 15.1% (inactive)
viability decrease (inhibition) [8]: -2.7% (inactive)
fold change [10, 16]: 0.936 (inactive)
fold change [10, 17]: 0.593
cell count [10, 18]: 9690
cell count [10, 19]: 10400
z-score [13, 20]: 0.575 (inactive)
z-score [13, 21]: 0.102

CC(C)NCC(O)c1ccccc1Cl (stereo not given)
nuclear beta-catenin stimulation ([1]; at 10 µM): -0.5% (inactive)
nuclear beta-catenin stimulation ([1]; stimulation, at 2 µM): 0.8%
insulin secretion stimulation [2]: 11.3% (inactive)
viability decrease [3]: -4.5% (inactive)
tube area decrease [4]: 8.9% (inactive)
GLP1 secretion stimulation [5]: 3.1% (inactive)
inhibition of viability [6]: 0.8% (inactive)
viability decrease (inhibition) [7]: 23.3% (inactive)
viability decrease (inhibition) [8]: 9% (inactive)
fold change [10, 16]: 0.961 (inactive)
fold change [10, 17]: 0.533
cell count [10, 18]: 8950
cell count [10, 19]: 9320
z-score [13, 20]: -0.27 (inactive)
z-score [13, 21]: -0.204

c1ccc2c(c1)Sc1ccccc1N2CC1CN2CCC1CC2 (stereo not given)
nuclear beta-catenin stimulation ([1]; at 10 µM): 50.9% (active)
nuclear beta-catenin stimulation ([1]; stimulation, at 2 µM): -0.7%
insulin secretion stimulation [2]: 11.5% (inactive)
GLP1 secretion stimulation [5]: 26.8% (active)
fold change ([10]; stronger effect = lower value): 0.854 (inactive)
fold change [10, 17]: 0.648
cell count [10, 18]: 6390
cell count [10, 19]: 7490
z-score [13, 20]: -0.772 (inactive)
z-score [13, 21]: -0.213
z-score [14]: -2.58 (inactive)

COP(N)(=O)SC (stereo not given)
inhibition [15]: 4.36% (inactive)

Cn1c(=O)c2c(ncn2CCCl)n(C)c1=O
inhibition [15]: -2.23% (inactive)

CCCCN(CC)c1c([N+](=O)[O-])cc(C(F)(F)F)cc1[N+](=O)[O-]
inhibition [15]: -9.8% (inactive)
